The record followed here is the supplement of paper PMC10127200.

Counter-ions that a name gives are not always drawn.

In one assay the test system is 786-O. Briefly: Euclidean distance of Cell Painting phenotypic profile (signed KS, 77 features) to DMSO centroid (dimensionless distance); 5 or 10 uM (library dependent); higher = stronger phenotypic change vs DMSO (phenoactivity). Conditions: 48 h. The procedure, abridged: (§1)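 Five cancer lines and a healthy fibroblast line received library compounds at 10 or 5 uM (library-dependent, 0.1% DMSO final) for 48 h. Stained cells were imaged confocally at 20X (9 fields/well). Harmony extracted 77 features, each scored as a signed Kolmogorov-Smirnov statistic against same-plate vehicle wells. Profiles were plate-position corrected, correlation-weighted and replicate-averaged at the top dose. Phenoactivity is the Euclidean distance from each profile to the median vehicle profile.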
On to `OC(CCCN1CCCCC1)(c1ccccc1)c1ccccc1` [Diphenidol HCl], for which the Euclidean distance was 1.04.

Turning to `C[C@H]1COc2c(N3CCN(C)CC3)c(F)cc3c(=O)c(C(=O)O)cn1c23` [Levofloxacin hydrate], the Euclidean distance came to 1.06. In the case of `CC1=C(C(=O)OC(C)C)C(c2cccc([N+](=O)[O-])c2)C(C(=O)OC2CN(C(c3ccccc3)c3ccccc3)C2)=C(N)N1` (stereo not drawn) [Azelnidipine], the Euclidean distance was 1.85. Same read-out and setting: in the case of `C=C1/C(=C\C=C2/CCC[C@]3(C)[C@@H]([C@H](C)CCCC(C)(C)O)CC[C@@H]23)C[C@@H](O)C[C@@H]1O` [Calcitriol] it was 1.91; in that of `O=C(O)/C=C/c1ccc(O)c(O)c1` [Caffeic Acid], 0.946. The same measure, in the same setting: in the case of `CC[C@H]1[C@@H](O)[C@@H]2[C@H](CC[C@]3(C)[C@@H]([C@H](C)CCC(=O)O)CC[C@@H]23)[C@@]2(C)CC[C@@H](O)C[C@@H]12` [Obeticholic Acid] it was 0.797; in that of `CCCN1CCCC[C@H]1C(=O)Nc1c(C)cccc1C` [Ropivacaine], 1.19; in that of `CCN(CC)CCOC(=O)C1(C2CCCCC2)CCCCC1` [Dicyclomine HCl], 1.23. For `O=C(O)Cc1ccccc1Nc1c(Cl)cccc1Cl` [Diclofenac acid], the Euclidean distance was found to be 0.971. Same read-out and setting: in the case of `CCCOC(C(=O)OC1CCN(C)CC1)(c1ccccc1)c1ccccc1` [Propiverine hydrochloride] it was 1.73; in that of `O=C(Nc1ccccc1)Nc1ccc(-c2ccc(C(=O)[C@@H]3CCC[C@H]3C(=O)O)cc2)cc1`, 0.735; in that of `CC(=O)c1cc([N+](=O)[O-])c(Sc2ccc(F)cc2F)s1`, 0.453. The same measure, in the same setting: in the case of `Cc1ccc(Cl)cc1N(CC(=O)Nc1c(F)cccc1F)S(C)(=O)=O` it was 0.896.

The subject of another assay is A549. The assay is described as above. The settings on record: 48 h. The procedure, abridged: as §1
As to `CNC1CCCN(c2c(F)cc3c(=O)c(C(=O)O)cn(C4CC4)c3c2OC)C1` (stereo not drawn) [Balofloxacin Dihydrate], the Euclidean distance came to 0.602.

`OCCN1CCN(CCCN2c3ccccc3Sc3ccc(C(F)(F)F)cc32)CC1` [Fluphenazine dihydrochloride] displayed an Euclidean distance of 2.27.

Turning to `O=C(O)CCCCC(CCSCc1ccccc1)SCc1ccccc1` (stereo not drawn), the Euclidean distance was 0.928. On the same count and under the same terms, in the case of `CCOC(=O)Nc1ccc(NCc2ccc(F)cc2)nc1N` [Flupirtine maleate] it was 3.24. `N=C(N)NC(=N)N1CCOCC1` [Moroxydine HCl] yielded an Euclidean distance of 0.937.

Regarding `O=C(Nc1c(Cl)cncc1Cl)c1ccc(OC(F)F)c(OCC2CC2)c1` [Roflumilast], the Euclidean distance stood at 1.27. In the case of `C[N+](C)(C)NCCC(=O)[O-]` [Mildronate], the Euclidean distance amounted to 1.05. The same measure, in the same setting: for `CCN(CC)Cc1ccc2cc(COC(=O)Nc3ccc(C(=O)NO)cc3)ccc2c1` [Givinostat (ITF2357)] the value was 3.9; for `CCN(CC)CCCC(C)Nc1c2ccc(Cl)cc2nc2ccc(OC)cc12` (stereo not drawn) [Quinacrine Dihydrochloride Dihydrate], 5.06; for `CC/C(=C(/CC)c1ccc(O)cc1)c1ccc(O)cc1` [Diethylstilbestrol], 0.688. Still for that read-out and setting: for `CO/N=C(\C(=O)N[C@@H]1C(=O)N2C(C(=O)O)=C(CSc3nc(=O)c(O)nn3C)CS[C@H]12)c1csc(N)n1` [Ceftriaxone Sodium Trihydrate] the value was 0.779; for `CCN(CC)C(=O)/C(C#N)=C/c1cc(O)c(O)c([N+](=O)[O-])c1` [Entacapone], 0.512; for `C[C@H]1COc2c(C3(N)CC3)c(F)cc3c(=O)c(C(=O)O)cn1c23` [Pazufloxacin mesylate], 1.18. Same read-out and setting: for `O=C(O)c1ccccc1C(=O)Nc1ccc(S(=O)(=O)Nc2nccs2)cc1` [Phthalylsulfathiazole] the value was 1.02; for `OCCOc1ccc(/C(=C(/CCCl)c2ccccc2)c2ccccc2)cc1` [Ospemifene], 1.29. The compound `CN1C2CCCC1CC(NC(=O)c1nn(C)c3ccccc13)C2` (stereo not drawn) [Granisetron] gave an Euclidean distance of 0.852. As for `CC1=Nc2ccc(Cl)cc2S(=O)(=O)N1` [Diazoxide], the Euclidean distance is 0.782. In turn, `Cn1cc(/C=C/C(=O)c2cccc(F)c2)cc1/C=C/C(=O)NO` registered an Euclidean distance of 1.61. Take `CCCc1nc(C)c2c(=O)nc(-c3cc(S(=O)(=O)N4CCN(CC)CC4)ccc3OCC)[nH]n12` [Vardenafil HCl Trihydrate]: the Euclidean distance is 0.732. The same measure, in the same setting: for `COc1ccc(S(=O)(=O)N(C(C)=O)c2ccccc2/C=C/c2cc[n+]([O-])cc2)cc1` the value was 2.94.

As to `O=C(CCCCCCNC(=O)c1cnc(N(c2ccccc2)c2ccccc2Cl)nc1)NO` [Citarinostat (ACY-241)], the Euclidean distance amounted to 2.05. The same measure, in the same setting: for `CC[C@@H](Nc1c(Nc2cccc(C(=O)N(C)C)c2O)c(=O)c1=O)c1ccc(C)o1` the value was 0.692. The same measure, in the same setting: for `CC(C)[C@H](C(=O)Nc1ccc(C(=O)NO)cc1)c1ccccc1` the value was 4.55. Still for that read-out and setting: for `Nc1cccc2c1C(=O)N(C1CCC(=O)NC1=O)C2=O` (stereo not drawn) [Pomalidomide] the value was 0.804; for `Nc1nc(N)c2nc(-c3cccc(O)c3)cnc2n1`, 1.47; for `CC(=O)OCC1=C(C(=O)O)N2C(=O)[C@@H](NC(=O)Cc3cccs3)[C@H]2SC1` [Cephalothin], 0.786. For `COc1ccc(-c2ccc3c(N4CCOCC4)nc(N4C[C@@H](C)O[C@@H](C)C4)nc3n2)cc1CO`, the Euclidean distance came out at 2.15. In turn, `OC(CCCN1CCCCC1)(c1ccccc1)c1ccccc1` [Diphenidol HCl] yielded an Euclidean distance of 0.66. As for `C[C@H]1COc2c(N3CCN(C)CC3)c(F)cc3c(=O)c(C(=O)O)cn1c23` [Levofloxacin hydrate], the Euclidean distance is 0.678.

Compound `CC1=C(C(=O)OC(C)C)C(c2cccc([N+](=O)[O-])c2)C(C(=O)OC2CN(C(c3ccccc3)c3ccccc3)C2)=C(N)N1` (stereo not drawn) [Azelnidipine] displayed an Euclidean distance of 3.31.

For the compound `C=C1/C(=C\C=C2/CCC[C@]3(C)[C@@H]([C@H](C)CCCC(C)(C)O)CC[C@@H]23)C[C@@H](O)C[C@@H]1O` [Calcitriol], the Euclidean distance amounted to 1.1.

With `O=C(O)/C=C/c1ccc(O)c(O)c1` [Caffeic Acid], the Euclidean distance is 0.603. As to `CC[C@H]1[C@@H](O)[C@@H]2[C@H](CC[C@]3(C)[C@@H]([C@H](C)CCC(=O)O)CC[C@@H]23)[C@@]2(C)CC[C@@H](O)C[C@@H]12` [Obeticholic Acid], the Euclidean distance was found to be 0.614. On the same count and under the same terms, in the case of `CCCN1CCCC[C@H]1C(=O)Nc1c(C)cccc1C` [Ropivacaine] it was 1.64; in that of `CCN(CC)CCOC(=O)C1(C2CCCCC2)CCCCC1` [Dicyclomine HCl], 1.1; in that of `O=C(O)Cc1ccccc1Nc1c(Cl)cccc1Cl` [Diclofenac acid], 0.349. For `CCCOC(C(=O)OC1CCN(C)CC1)(c1ccccc1)c1ccccc1` [Propiverine hydrochloride], the Euclidean distance was found to be 1.08. Same read-out and setting: in the case of `O=C(Nc1ccccc1)Nc1ccc(-c2ccc(C(=O)[C@@H]3CCC[C@H]3C(=O)O)cc2)cc1` it was 0.898. The same measure, in the same setting: for `CC(=O)c1cc([N+](=O)[O-])c(Sc2ccc(F)cc2F)s1` the value was 0.953; for `Cc1ccc(Cl)cc1N(CC(=O)Nc1c(F)cccc1F)S(C)(=O)=O`, 1.9.
